Inhibition data for 72 molecules are collected here from PubChem BioAssay AID488890 (Southern Research Specialized Biocontainment Screening …, 2010).

In all, about 320,000 compounds went through this assay and about 1,300 (0.41%) were called active. About 3% were inconclusive and are not listed. The rule behind the calls is not given here. A selection follows. Results with a measured potency or affinity are listed apart. Peptide text beside a SMILES is read from it. * marks the point of attachment. Boc = CC(C)(C)OC(=O)*; OtBu = CC(C)(C)O*

The inhibition is the relative decrease from the control value, in per cent.

The assay in a line: growth inhibition of non-replicating M. tuberculosis (AID 488890).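 Note: plate controls were DMSO cells for no effect and high antibiotic wells for full effect.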 As to conditions: Mycobacterium tuberculosis non-replicating, at 25 µM, stronger effect = higher value.
On to `CC(NC(=O)C(CC(=O)OC(C)(C)C)NC(=O)OC(C)(C)C)C(N)=O` (configuration not stated) (Boc-Asp(OtBu)-Ala-NH2; configuration not given here), for which the inhibition is -0.24%.

`CCOC(=O)c1csc(NC(=O)c2ccc(OCC)cc2)n1`: the inhibition was found to be 19.8%.

On to `CC(=O)c1csc(COc2ccc(Cl)cc2)n1`, for which the inhibition stood at 38.9%.

`Cc1onc(C(=O)NN)c1-c1csc(COc2ccc(Cl)cc2)n1`: the inhibition stood at 13.2%.

On to `CCOC(=O)c1ccccc1-c1csc(N)n1`, for which the inhibition was 6.53%.

In the case of `Cc1onc(-c2ccc(Cl)cc2Cl)c1-c1csc(COc2ccccc2)n1`, the inhibition was -7.56%.

Consider `Nc1nonc1-c1noc(COc2ccccc2Cl)n1`, for which the inhibition was 5.72%.

As for `CCn1cc(C(=O)NCC2CCCO2)c(=O)c2cc(S(=O)(=O)N3CCCCCC3)ccc21` (configuration not stated), the inhibition came out at 4.04%.

As to `COc1ccccc1C(=O)Nc1c2c(nn1-c1cccc(C)c1C)CS(=O)(=O)C2`, the inhibition was found to be 2.28%.

For `CC(C)c1ccc(NC2CCCN(C(=O)c3ccc(Cn4cnnn4)cc3)C2)cc1` (configuration not stated), the inhibition stood at 10.9%.

Regarding `CS(=O)(=O)N1CCCC(C(=O)Nc2ccc(F)c(F)c2)C1` (configuration not stated), the inhibition was -12.2%.

For `Nn1c(SCC(=O)Nc2ccc3c(c2)OCCO3)nncc1=O`, the inhibition is -11.2%.

Regarding `CCOc1ccccc1N/C=C/C(=O)C(C)(C)C`, the inhibition came out at 0.25%.

Take `Cc1ccc(N/C=C/C(=O)C(C)(C)C)c(O)c1`: the inhibition was found to be 6.34%.

In the case of `Cc1ccc(N/C=C/C(=O)c2ccco2)c(O)c1`, the inhibition amounted to 12.5%.

`NC(=O)c1ccccc1N/C=C/C(=O)c1ccco1`: the inhibition was -0.65%.

Turning to `C=C(C)COc1ccc(-c2[nH]ncc2Oc2ccc(OC)cc2)c(O)c1`, the inhibition is -5.21%.

In the case of `COc1ccc(C(c2c(N)[nH]c(=S)[nH]c2=O)c2c(N)[nH]c(=S)[nH]c2=O)cc1`, the inhibition was -18.4%.

Take `COc1ccc(-c2csc(-c3ccc(O)cc3)n2)cc1`: the inhibition was 40%.

As for `COc1ccc(-c2nc(CCl)cs2)cc1`, the inhibition is 7.52%.

Regarding `O=C(CSc1c2c(nc3cc(Cl)ccc13)CCCC2)NCCCN1CCOCC1`, the inhibition came to 50%.

As for `Cc1[nH]c(=S)c(C#N)c2c1CCCC2`, the inhibition was found to be 16.1%.

On to `COc1ccc(CNc2nc3nc(C)c(Cl)c(=O)n3[nH]2)cc1`, for which the inhibition came to 28.1%.

As to `CC(OC(=O)c1cc(S(=O)(=O)N2CCOCC2)ccc1Br)C(=O)N1CCOCC1` (configuration not stated), the inhibition is 6.34%.

As for `CCC1Oc2ccccc2N(CC(=O)NCCCN2CCCCC2CC)C1=O` (configuration not stated), the inhibition turned out to be 1.4%.

Take `NS(=O)(=O)c1ccc(NC2=CC(=O)C(=O)c3ccccc32)cc1`: the inhibition came out at 36.2%.

As for `CC(=O)Nc1ccc(NC2=CC(=O)c3ccccc3C2=O)cc1`, the inhibition is -2.89%.

With `CCOC(=O)c1ccc(NC(=O)C(C)N2C(=O)c3ccccc3C2=O)cc1` (configuration not stated), the inhibition is -8.22%.

For the molecule `CCOC(=O)c1ccccc1NC1OC(=O)c2ccccc21` (configuration not stated), the inhibition is -8.12%.

On to `CCOC(=O)c1ccc(NC2c3ccccc3C(=O)N2c2ccccn2)cc1` (configuration not stated), for which the inhibition is -6.64%.

For `O=C1C=C(Nc2ccccc2)C(=O)c2ccccc21`, the inhibition came to 56.9%.

For the molecule `CCOC(=O)c1c(C)[nH]c(C(=O)COC(=O)Cn2cc(C(F)(F)F)ccc2=O)c1C`, the inhibition was 2.63%.

On to `CCCc1nnc(NC(=O)CCC(=O)Nc2ccc(F)cc2)s1`, for which the inhibition was -5.14%.

As to `CCN(C(=O)c1ccc(Cl)c(S(=O)(=O)Nc2c(C)n(C)n(-c3ccccc3)c2=O)c1)c1ccccc1`, the inhibition came to 5.47%.

Consider `CCN(CC)C(=O)Cn1cc(C(=O)C(=O)N2CCCc3ccccc32)c2ccccc21`, for which the inhibition was found to be 16.8%.

For the molecule `Cc1cc(/C=C2\NC(=O)NC2=O)c(C)n1-c1cccnc1`, the inhibition was -6.79%.

`S=C(Nc1ccccc1)N1CCC(Cc2ccccc2)CC1`: the inhibition worked out at 5.68%.

For the molecule `COc1ccc(O)c(/C=N/NC(=O)c2cccc(N3CCCC3=O)c2)c1`, the inhibition worked out at 5.55%.

As to `O=C(N/N=C/c1cc(Br)ccc1O)c1cccc(N2CCCC2=O)c1`, the inhibition was 54.7%.

Regarding `CCC1(CC)C(=O)N(C)C(=O)NC1=NC`, the inhibition is -9.72%.

On to `CN(C)/N=C/c1cc([N+](=O)[O-])ccc1O`, for which the inhibition is -5.98%.

For the molecule `O=C(N/N=C/c1ccccc1[N+](=O)[O-])c1cccs1`, the inhibition stood at 55.4%.

As to `O=C(N/N=C\c1cc2c(cc1[N+](=O)[O-])OCO2)c1cccs1`, the inhibition came out at 16.5%.

For the molecule `O=[N+]([O-])c1ccc(O)c(/C=N\N=C2c3ccccc3-c3ccccc32)c1`, the inhibition was 72.8%.

On to `O=[N+]([O-])c1cccc(C=Nc2cccc3ccccc23)c1O`, for which the inhibition was 55.1%.

Regarding `O=[N+]([O-])c1cccc(/C=N\N=C2c3ccccc3-c3ccccc32)c1O`, the inhibition was 22%.

Take `c1ccc(CN2CCNCC2)nc1`: the inhibition was -22.1%.

Turning to `CCOc1ncccc1C(=O)OCC(=O)N1CCN(S(=O)(=O)c2ccccc2)CC1`, the inhibition is -4.22%.

With `CCOc1ccc(/C=N/OCC(=O)NCc2ccc3c(c2)OCO3)cc1OC`, the inhibition is 13%.

As to `CCNC(=O)CSc1nnc(-c2cccs2)o1`, the inhibition stood at 61.4%.

As to `Cc1ccc(S(=O)(=O)Nc2ccnc3ccccc23)cc1`, the inhibition was -9.89%.

On to `Cc1ccc(S(=O)(=O)Nc2cccc3ncccc23)cc1`, for which the inhibition came out at 15.3%.

Regarding `O=C(NNC1OC(CO)C(O)C(O)C1O)c1cccnc1` (configuration not stated), the inhibition was -18.5%.

As to `CCOC(=O)c1c(-n2cnnn2)sc2c1CCCC2`, the inhibition turned out to be 0.53%.

For `CCCS(=O)(=O)c1nc(S(=O)(=O)c2ccc(Cl)cc2)c(N2CCC(O)CC2)s1`, the inhibition was 9.91%.

For the molecule `CCOC(=O)Cn1c(-c2ccccc2)cc(SC)c(C#N)c1=O`, the inhibition worked out at 37.8%.

As for `CCn1c(-c2ccccc2)ccc(C#N)c1=O`, the inhibition is -0.3%.

As for `COC(=O)Cn1cc(C#N)c2ccccc21`, the inhibition was 51.2%.

Turning to `CC(C)OC(=O)Cn1cc(C#N)c2ccccc21`, the inhibition turned out to be 17%.

For the molecule `CCc1cccc2c(C#N)cn(CC(=O)NCCOC)c12`, the inhibition stood at 2.34%.

`CCc1cccc2c(C#N)cn(CC(=O)N3CCOCC3)c12`: the inhibition was -9.31%.

`Cc1cc(Cl)ccc1OCC(=O)Nc1cccnc1`: the inhibition was found to be 41%.

Consider `C[C@]12C(=O)N(c3ccccc3)C(=O)N1[C@H]1c3ccccc3OC[C@@H]1[C@H]2c1ccccc1`, for which the inhibition was 79%.

For `Cn1c2ccccc2c2cc(/C=N/NC(=O)c3cc(O)cc(O)c3)ccc21`, the inhibition is -7.45%.

For `O=C(O)c1cccc(NS(=O)(=O)/C=C/c2ccccc2)c1`, the inhibition was -0.77%.

Regarding `O=C(O)c1ccc(NS(=O)(=O)/C=C/c2ccccc2)cc1`, the inhibition is -4.07%.

As to `CC(=O)Nc1ccc(NC(=S)NC(=O)C2CCCC2)cc1`, the inhibition turned out to be 30.2%.

Regarding `O=C(Nc1ccc(F)cc1)C1CCCCC1`, the inhibition turned out to be 42.2%.

With `OCC1(CCOc2ccccc2)CCN(Cc2ccc3c(c2)OCCO3)CC1`, the inhibition is 14.7%.

Regarding `COC(=O)C(NC(C)=O)(Nc1nc2ccc(S(C)(=O)=O)cc2s1)C(F)(F)F` (configuration not stated), the inhibition was -2.55%.

Take `COc1ccccc1C(CCNCc1ccccc1)c1ccc(OC(C)C)cc1` (configuration not stated): the inhibition was 68.5%.

For `COc1ccc(C(CCNCc2ccc(OC)c(OC)c2)c2ccc(F)cc2)cc1` (configuration not stated), the inhibition was determined as 76.8%.
